Assay results from PubChem BioAssay (Tox21).
Where “and” joins values, the source holds several entries; their conditions need not be identical. Equal entries are not always repeated. Inconclusive results are not listed. Calls of active or inactive are those of the source. Unless noted, the call rests on the fitted dose curve; in most records, active means well fitted curve in the direction sought with a large enough effect in the repeat runs; inconclusive means weak or mixed curves; inactive means no such curve, though single readings can be large; an effect the other way counts as inactive or inconclusive.

Tests used:
[1] = qHTS assay to identify small molecule agonists of the RXR signaling pathway - cell viability counter screen (AID 1159529); further: nearly all actives have a fitted effect of over 50% in size; further: potency means the concentration at half of the fitted maximal effect
Procedure, shortened: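 RXR-alpha-UAS-bla HEK 293T cells in medium with 2% charcoal-stripped FBS were pre-incubated 5 hr, then compound-treated 16 hr at 37 C. Viability was read by CellTiter-Glo luminescence in the same wells as the beta-lactamase assay, with tetraoctyl ammonium bromide as positive control.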

[2] = qHTS assay to identify small molecule antagonists of the retinoid acid receptor (RAR) signaling pathway - cell viability counter screen (AID 1159551); further: nearly all actives have a fitted effect of over 35% in size; further: potency means the concentration at half of the fitted maximal effect
Procedure, shortened: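 Retinol-stimulated (1 uM final) C3RL4 cells, compound 6 h, 37 C; readout CellTiter-Glo luminescence (ATP) after 30 min RT incubation.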

[3] = qHTS assay to identify small molecule antagonists of the estrogen related receptor (ERR) signaling pathway from Tox21 library - cell viability counter screen (AID 1224834); further: nearly all actives have a fitted effect of over 30% in size; further: potency means the concentration at half of the fitted maximal effect
Procedure, shortened: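 After 17.5 h of compound exposure at 37 C, ERR cells are incubated with CellTiter-Fluor for 30 min and fluorescence intensity serves as the viability measure.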

[4] = molecular target: Luciferin 4-monooxygenase (Photinus pyralis) (UniProt P08659); test: qHTS assay to identify small molecule inhibitors of firefly luciferase (AID 1224835); further: nearly all actives have a fitted effect of over 25% in size; further: potency means the concentration at half of the fitted maximal effect
Procedure, shortened: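 Inhibition of purified Photinus luciferase is measured by luminescence. Substrate levels (D-luciferin, ATP) sit at their KM values. Each compound is tested in a concentration series.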

[5] = qHTS assay to identify small molecule agonists of the constitutive androstane receptor (CAR) signaling pathway - cell viability counter screen (AID 1224836); further: nearly all actives have a fitted effect of over 45% in size; further: potency means the concentration at half of the fitted maximal effect
Procedure, shortened: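 HepG2 cells stably carrying hCAR and a CYP2B6-2.2kb reporter; 15-concentration compounds plus PK11195 (final 0.75 uM), 23 hr at 37 C/5% CO2. Viability read by CellTiter-Fluor fluorescence.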

[6] = qHTS assay to identify small molecule antagonists of the estrogen related receptor signaling pathway with the pleiotropic PPARgamma coactivator (PGC) from Tox21 10K library - cell viability counter screen (AID 1224840; active means well fitted cell-killing curve with a large enough effect in the repeat runs, not every such curve was filed as active; further: nearly all actives have a fitted effect of over 40% in size; further: potency means the concentration at half of the fitted maximal effect)
Procedure, shortened: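 Following seeding of 2,000 PGC/ERR cells/well and 6 hours' incubation, test compounds were delivered in DMSO. The plates then sat 17.5 hours at 37 C before a fluorogenic live-cell protease reagent (CellTiter-Fluor) was read after 30 min.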

[7] = qHTS assay to identify small molecule antagonists of the estrogen related receptor signaling pathway with the pleiotropic PPARgamma coactivator (PGC) from Tox21 10K library (AID 1224841; call rule not given here; further: actives are mostly falling curves and most rising ones were filed inactive; nearly all actives have a fitted effect of over 50% in size; further: potency means the concentration at half of the fitted maximal effect)
Procedure, shortened: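 qHTS antagonist format: PGC/ERR cells, 2k/well, compound in DMSO by pin transfer after 6 h attachment, 18 h treatment at 37 C, One-Glo luminescence read at 30 min.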

[8] = qHTS assay to identify small molecule agonists of the estrogen related receptor signaling pathway with the pleiotropic PPARgamma coactivator (PGC) from Tox21 10K library (AID 1224842); further: nearly all actives have a fitted effect of over 15% in size
Procedure, shortened: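 Luminescence from One-Glo (30 min, room temperature) measured after PGC/ERR cells had 18 h at 37 C with pinned compound (23 nL in DMSO). Cells had been seeded at 2,000 per well and pre-incubated 6 h.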

[9] = molecular target: Thyrotropin receptor (Homo sapiens) (UniProt P16473); test: qHTS assay to identify small molecule agonists of the thyroid stimulating hormone receptor (TSHR) signaling pathway (AID 1224843; calls by dose curve; further: nearly all actives have a fitted effect of over 45% in size; further: potency means the concentration at half of the fitted maximal effect)
Procedure, shortened: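 Screening of the Tox21 10K collection used HEK293 cells engineered with TSHR at 800 cells per well. After a 30-min room-temperature compound exposure, HTRF cAMP reagents were added and fluorescence recorded 1 h later.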

[10] = qHTS assay to identify small molecule antagonists of the constitutive androstane receptor (CAR) signaling pathway - cell viability counter screen (AID 1224837); further: nearly all actives have a fitted effect of over 45% in size; further: potency means the concentration at half of the fitted maximal effect
Procedure, shortened: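 Counter screen run in HepG2-CYP2B6-hCAR cells: 4 hr settle, compound titration (15 concentrations) with 50 nM CITCO, 23 hr at 37 C/5% CO2, CellTiter-Fluor fluorescence.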

[11] = molecular target: Nuclear receptor subfamily 1 group I member 3 (Homo sapiens) (UniProt Q14994); test: qHTS assay to identify small molecule antagonists of the constitutive androstane receptor (CAR) signaling pathway (AID 1224838);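 further: HepG2 cells stably expressing hCAR with CYP2B6 luciferase reporter stimulated by CITCO; nearly all actives have a fitted effect of over 40% in size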; further: potency means the concentration at half of the fitted maximal effect
Procedure, shortened: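 Cell line: HepG2 double-stable for hCAR and CYP2B6-2.2kb reporter. Agonist: CITCO, 50 nM final. Compounds: 15 concentrations, 24 h, 37 C. Detection: ONE-Glo luminescence.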

[12] = molecular target: Nuclear receptor subfamily 1 group I member 3 (Homo sapiens) (UniProt Q14994); test: qHTS assay to identify small molecule agonists of the constitutive androstane receptor (CAR) signaling pathway (AID 1224839); further: nearly all actives have a fitted effect of over 15% in size; further: potency means the concentration at half of the fitted maximal effect
Procedure, shortened: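 HepG2 cells stably co-transfected with hCAR and a CYP2B6-2.2kb luciferase reporter; compounds at 15 concentrations with 0.75 uM PK11195 present. After 24 hr at 37 C, luciferase read by ONE-Glo luminescence.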

[13] = qHTS assay to identify small molecule agonists of the retinoic acid receptor (RAR) signaling pathway (AID 1159553); further: potency means the concentration at half of the fitted maximal effect
Procedure, shortened: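 Reporter readout comes from luciferase under RARE control in C3RL4 cells; compound exposure lasts 6 hr at 37 C in 5% CO2, and luminescence is recorded following a 30 min room-temperature incubation with reagent.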

[14] = qHTS assay to identify small molecule antagonists of the retinoic acid receptor (RAR) signaling pathway (AID 1159552; further: nearly all actives have a fitted effect of over 50% in size; further: potency means the concentration at half of the fitted maximal effect)
Procedure, shortened: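 Retinol signaling pathway inhibitors screened in C3RL4 RARE-luciferase reporter cells seeded overnight at 37 C, then compounds added with 1 uM (final) retinol as pathway substrate. After 6 hr at 37 C, luciferase luminescence read after 30 min at room temperature.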

[15] = qHTS assay to identify small molecule antagonists of the estrogen related receptor (ERR) signaling pathway - cell viability counter screen (AID 1224818); further: potency means the concentration at half of the fitted maximal effect
Procedure, shortened: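 After a 6 h pre-incubation, ERR cells were dosed by pin tool with compounds, positive/negative controls or DMSO alone. Following 17.5 h at 37 C and 30 min with CellTiter-Fluor, fluorescence was recorded.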

[16] = qHTS assay to identify small molecule agonists of the estrogen related receptor (ERR) signaling pathway (AID 1224820)
Procedure, shortened: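 Cells: ERR line from NTP, 2,000/well. Pre-incubation 6 h, 37 C/5% CO2. Compound (DMSO) pin transfer, 18 h 37 C. One-Glo, 30 min RT, luminescence.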

[17] = qHTS assay to identify small molecule antagonists of the estrogen related receptor signaling pathway with the pleiotropic PPARgamma coactivator (PGC) cell viability counter screen (AID 1224822; further: potency means the concentration at half of the fitted maximal effect)
Procedure, shortened: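 PGC/ERR cells were plated at 2,000 per well and allowed 6 h to settle before compound addition. Following 17.5 h at 37 C, CellTiter-Fluor reagent was added and fluorescence was read 30 min later.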

[18] = qHTS assay to identify small molecule agonists of the estrogen related receptor signaling pathway with the pleiotropic PPARgamma coactivator (PGC) (AID 1224823)
Procedure, shortened: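 Steps: plate PGC/ERR cells at 2,000 cells/well; incubate 6 h, 37 C/5% CO2; pin-transfer compounds (DMSO); incubate 18 h, 37 C; add One-Glo; 30 min RT; read luminescence.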

[19] = system: estrogen-related receptor alpha (ERRalpha) with PGC-1alpha coactivator, human; test: qHTS assay to identify small molecule antagonists of the estrogen related receptor signaling pathway with the pleiotropic PPARgamma coactivator (PGC) (AID 1224821; calls by dose curve;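 further: series mostly up to about 46 µM; lower luminescence signal means antagonism of PGC/ERR signalling; nearly all actives have a fitted effect of over 50% in size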)
Procedure, shortened: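 Luminescent read-out (One-Glo, 30 min at room temperature) following 18 h treatment of PGC/ERR cells at 37 C with compounds delivered in DMSO. Cells had settled 6 h at 37 C/5% CO2 before dosing.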

Measured: Potency

Chain of Nuclear receptor subfamily 1 group I member 3 (Homo sapiens) (Q14994 whole entry, looked up): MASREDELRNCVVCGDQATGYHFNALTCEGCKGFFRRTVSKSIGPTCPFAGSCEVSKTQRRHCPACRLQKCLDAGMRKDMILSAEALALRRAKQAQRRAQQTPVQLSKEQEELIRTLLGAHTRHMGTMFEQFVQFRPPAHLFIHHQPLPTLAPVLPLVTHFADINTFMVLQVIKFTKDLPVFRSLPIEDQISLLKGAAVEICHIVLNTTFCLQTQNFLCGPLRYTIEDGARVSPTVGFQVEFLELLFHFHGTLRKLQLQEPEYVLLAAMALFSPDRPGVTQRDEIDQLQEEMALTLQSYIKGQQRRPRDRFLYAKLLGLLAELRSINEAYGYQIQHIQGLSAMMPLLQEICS
Chain of Luciferin 4-monooxygenase (Photinus pyralis) (P08659 whole entry, looked up): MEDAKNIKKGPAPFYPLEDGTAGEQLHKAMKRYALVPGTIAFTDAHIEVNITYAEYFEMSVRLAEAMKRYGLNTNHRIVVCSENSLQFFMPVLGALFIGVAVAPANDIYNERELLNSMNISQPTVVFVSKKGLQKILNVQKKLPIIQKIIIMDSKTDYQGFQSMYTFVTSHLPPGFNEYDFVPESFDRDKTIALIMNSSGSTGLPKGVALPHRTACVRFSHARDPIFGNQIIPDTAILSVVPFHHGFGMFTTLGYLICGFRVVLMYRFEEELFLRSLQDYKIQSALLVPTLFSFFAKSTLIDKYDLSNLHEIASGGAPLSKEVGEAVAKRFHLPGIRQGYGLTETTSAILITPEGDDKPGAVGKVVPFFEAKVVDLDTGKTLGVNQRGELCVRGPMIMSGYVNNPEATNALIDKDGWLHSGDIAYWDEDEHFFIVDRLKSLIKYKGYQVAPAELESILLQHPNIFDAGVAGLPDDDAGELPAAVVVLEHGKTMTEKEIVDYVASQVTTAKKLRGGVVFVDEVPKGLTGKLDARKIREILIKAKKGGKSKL
Chain of Thyrotropin receptor (Homo sapiens) (P16473 whole entry, looked up): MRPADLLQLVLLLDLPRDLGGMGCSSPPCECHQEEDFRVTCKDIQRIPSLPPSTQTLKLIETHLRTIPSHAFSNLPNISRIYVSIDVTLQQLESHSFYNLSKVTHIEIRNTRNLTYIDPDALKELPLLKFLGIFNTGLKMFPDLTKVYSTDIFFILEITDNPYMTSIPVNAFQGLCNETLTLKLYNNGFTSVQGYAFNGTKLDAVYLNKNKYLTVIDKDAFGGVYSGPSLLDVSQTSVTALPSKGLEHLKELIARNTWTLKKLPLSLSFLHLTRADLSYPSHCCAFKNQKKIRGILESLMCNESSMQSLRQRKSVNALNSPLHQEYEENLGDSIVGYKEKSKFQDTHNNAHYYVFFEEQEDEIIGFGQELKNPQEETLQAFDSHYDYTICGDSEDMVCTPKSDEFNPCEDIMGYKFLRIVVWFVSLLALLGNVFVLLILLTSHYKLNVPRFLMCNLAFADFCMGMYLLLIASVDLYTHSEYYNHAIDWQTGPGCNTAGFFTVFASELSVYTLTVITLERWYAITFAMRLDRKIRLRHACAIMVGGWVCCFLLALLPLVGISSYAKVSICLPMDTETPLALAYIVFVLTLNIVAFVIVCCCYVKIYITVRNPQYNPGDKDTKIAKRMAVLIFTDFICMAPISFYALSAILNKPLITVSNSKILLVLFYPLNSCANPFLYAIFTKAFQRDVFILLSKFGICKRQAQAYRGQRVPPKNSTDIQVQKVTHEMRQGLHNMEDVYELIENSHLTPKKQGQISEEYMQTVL

CC(C)(C)CC(C)(C)c1ccc(OCCOCC[N+](C)(C)Cc2ccccc2)cc1
inactive: [4] | [5] | [8]
active: [1] 6.91 µM and 4.77 µM | [2] 61.1 µM | [3] 48.5 µM and 13.3 µM | [6] 48.5 µM | [7] 27.3 µM and 6.68 µM | [9] 13.7 µM and 11.9 µM

CCCCCCCC[N+](CCCCCCCC)(CCCCCCCC)CCCCCCCC
inactive: [12] | [8]
active: [1] 13.8 µM | [2] 27.3 µM | [3] 24.3 µM | [5] 9.67 µM | [10] 9.67 µM | [11] 21.6 µM

Oc1c(Cl)cc(Cl)c2cccnc12
active: [1] 0.952 µM | [3] 13.3 µM | [6] 26.6 µM
inactive: [2] | [4] | [5] | [12] | [8] | [9]

O=[N+]([O-])c1cc([N+](=O)[O-])c2ccc(S(=O)(=O)O)cc2c1O
active: [3] 12.1 µM | [5] 27.1 µM | [10] 24.2 µM | [6] 24.2 µM
inactive: [1] | [2]

Cc1c(C)c2c(c(C)c1O)CCC(C)(COc1ccc(CC3SC(=O)NC3=O)cc1)O2 (stereo not drawn)
inactive: [1] | [2] | [3] | [4] | [5] | [10] | [11] | [12] | [9]

Cc1onc(-c2c(Cl)cccc2Cl)c1C(=O)N[C@@H]1C(=O)N2[C@@H]1SC(C)(C)[C@@H]2C(=O)O
not listed: [4] | [14] | [15] | [16] | [17] | [18] | [19]
inactive: all other assays above

CN(C)C(=O)C1(N2CCCCC2)CCN(CC[C@@]2(c3ccc(Cl)c(Cl)c3)CN(C(=O)c3ccccc3)CCO2)CC1
active: [1] 16.2 µM | [14] 28.6 µM | [3] 50.9 µM | [5] 50.9 µM | [10] 50.9 µM | [11] 50.9 µM | [6] 28.6 µM | [7] 50.9 µM
inactive: [4] | [12] | [8]

O=c1cc(-c2ccc(O)cc2)oc2cc(O)cc(O)c12
active: [13] 1.56 µM | [3] 49.2 µM and 30.6 µM | [4] 10.2 µM and 7.96 µM | [5] 55.2 µM | [12] 24.7 µM and 61.1 µM
inactive: [1] | [11] | [9]

CCCC(=O)OC[C@@H](OC(=O)CCC)[C@@H](OC(=O)CCC)[C@H](Cn1c2nc(=O)[nH]c(=O)c-2nc2cc(C)c(C)cc21)OC(=O)CCC
inactive: [1] | [2] | [4] | [12] | [8] | [9]
active: [11] 29.8 µM | [7] 23.7 µM

CC1=C(C(=O)OC(C)C)C(c2cccc([N+](=O)[O-])c2)C(C(=O)OC2CN(C(c3ccccc3)c3ccccc3)C2)=C(N)N1 (stereo not drawn)
active: [1] 13.4 µM | [14] 23.7 µM | [3] 29.8 µM | [5] 29.8 µM | [10] 29.8 µM | [6] 29.8 µM | [7] 26.6 µM
inactive: [4] | [12] | [8]

N=C1N=C(N)c2cc3ccccc3cc21
active: [1] 49 µM | [14] 43.3 µM | [15] 25.3 µM | [17] 20.9 µM | [3] 27.3 µM | [5] 24.3 µM | [6] 27.3 µM | [9] 6.86 µM
inactive: [16] | [18] | [4] | [7]

c1ccc(CSCc2ccccc2)cc1
inactive: [1] | [2] | [3] | [5] | [10] | [6]

Oc1ccc(Cl)cc1Sc1cc(Cl)ccc1O
active: [1] 43.6 µM | [14] 26.6 µM | [3] 30.6 µM and 26.6 µM | [11] 68.5 µM | [7] 13.7 µM and 10.6 µM
inactive: [13] | [4] | [12] | [8]

O=c1[nH]sc2ccccc12
inactive: [12] | [8]
active: [1] 19.5 µM | [14] 17.2 µM | [3] 61.1 µM | [4] 20 µM | [5] 54.5 µM | [10] 27.3 µM | [6] 48.6 µM | [7] 27.3 µM

CCCCCCCCCCCCCCCCCC[N+](C)(C)C
inactive: [4] | [12] | [8]
active: [1] 24.6 µM | [14] 54.6 µM | [3] 61.3 µM | [10] 54.6 µM | [7] 54.6 µM

O=C1c2c(O)ccc(Nc3ccc(CCO)cc3)c2C(=O)c2c([N+](=O)[O-])ccc(O)c21
active: [3] 38.6 µM | [4] 17.8 µM | [12] 27.3 µM
inactive: [1] | [14] | [11]

CSc1ccc2c(c1)C(N1CCN(C)CC1)Cc1ccccc1S2 (stereo not drawn)
inactive: [2] | [4] | [5] | [11] | [12]
active: [1] 23.9 µM

OCCN1CCN(CC/C=C2/c3ccccc3Sc3ccc(C(F)(F)F)cc32)CC1
active: [1] 19 µM | [14] 26.6 µM | [3] 29.8 µM | [6] 29.8 µM | [7] 29.8 µM
inactive: [16] | [19] | [17] | [18] | [4] | [8] | [9]

CC(C)(C)NC(=O)[C@@H]1C[C@@H]2CCCC[C@@H]2CN1C[C@@H](O)[C@H](Cc1ccccc1)NC(=O)[C@H](CC(N)=O)NC(=O)c1ccc2ccccc2n1
inactive: [4] | [12] | [8]
active: [1] 24.9 µM | [14] 55.2 µM | [3] 24.7 µM | [5] 31 µM | [10] 24.7 µM | [6] 31 µM | [7] 27.7 µM | [9] 27.7 µM

CC1=C(/C=C/C(C)=C/C=C/C(C)=C/C=O)C(C)(C)CCC1
active: [1] 19.4 µM | [13] 0.542 µM | [3] 27.1 µM | [5] 54.2 µM | [10] 68.2 µM | [12] 15.3 µM | [6] 54.2 µM | [9] 6.82 µM
